Several values for one entry are separate records, joined by “and”; a condition that tells them apart may be missing. Equal entries are not always repeated. Activity calls are given as the source filed them. How the source made its calls: active means hit-call score of the fitted dose curve at least 0.9, where 1 is the maximum; inactive means score below 0.9.
read-out: KRT18 (gene 3875); assay: BSK_BF4T_Keratin818: BioMAP Diversity Plus: BF4T Assay for Keratin 818 Biomarker Activity (AID 2284266); conditions: primary human bronchial epithelial cells with fibroblasts
Experimental: BSK_BF4T is a cell-based, multiplexed-readout assay that uses bronchial epithelial cells and dermal fibroblasts, a human vascular primary cell, with measurements taken at 24 hours after chemical dosing in a microplate: 96-well plate.BSK_BF4T_Keratin818 is an assay component measured in the BSK_BF4T assay. It measures Keratin 8/18 antibody related to regulation of gene expression using ELISA technology.Data from the assay component BSK_BF4T_Keratin818 was analyzed at the endpoint, BSK_BF4T_Keratin818, in the positive analysis fitting direction relative to DMSO as the negative control and baseline of activity. Using a type of binding reporter, gain or loss-of-signal activity can be used to understand protein changes. To generalize the intended target to other relatable targets, this assay endpoint is annotated to the 'cell adhesion molecules' intended target family, where the subfamily is 'keratin'.
The levels of cell surface (or secreted, indicated by the prefix "s") biomarker endpoints were measured by ELISA. Overt cytotoxicity to cells in confluent adherent cultures (all systems other than the BT system) was assessed by measuring total protein levels using sulforhodamine B (SRB) staining in parallel cultures at the time of biomarker measurements, indicated as SRB endpoints. For proliferation assays for adherent cell types, individual cell types are cultured at sub-confluence and relative cell numbers quantified by SRB staining at time points optimized for each system (48 h: 3C and CASM3C systems; 72 h: BT and HDF3CGF systems; 96 h: SAg system). SRB was performed by staining cells with 0.1% SRB after fixation with 10% TCA and reading wells at 560 nm.Viability and proliferation of PBMC (T cells) was quantified by Alamar Blue reduction for the SAg and BT systems. For PBMC viability (referred to as PBMC Cytotoxicity within the assay endpoint names), cells were plated (75,000/well in a 96-well plate) and then chemical samples added for 1 h before addition of activators, SEB and TSST-1 (20 ng/mL final concentration each). Cells were incubated for 90 h. Then, Alamar Blue (20 uL/well) (Invitrogen, Cat DAL1100) was added for 6 h, and the plates were read with a fluorescence microplate reader at 546/580 nm (excitation/emission). For PBMC proliferation, cells were plated and activated as above but incubated for only 16 h prior to addition of Alamar Blue. Plates were read after 6 h.

Row | Compound | outcome | AC50
1 | C=CC(=O)OCCC(F)(F)C(F)(F)C(F)(F)C(F)(F)C(F)(F)C(F)(F)C(F)(F)C(F)(F)F | inactive | –
2 | OCC(F)(F)C(F)(F)C(F)(F)C(F)(F)C(F)(F)C(F)(F)C(F)(F)C(F)(F)C(F)(F)C(F)(F)C(F)(F)F | inactive | –
3 | CN(CCO)S(=O)(=O)C(F)(F)C(F)(F)C(F)(F)C(F)(F)C(F)(F)C(F)(F)C(F)(F)C(F)(F)F | inactive | –
4 | O=P(O)(O)CCC(F)(F)C(F)(F)C(F)(F)C(F)(F)C(F)(F)C(F)(F)F | inactive | –
5 | CN(Cc1cnc2nc(N)nc(N)c2n1)c1ccc(C(=O)N[C@@H](CCC(=O)O)C(=O)O)cc1 | inactive | –
6 | O=S(=O)(O)C(F)(F)C(F)(F)C(F)(F)C(F)(F)C(F)(F)C(F)(F)C(F)(F)C(F)(F)C(F)(F)C(F)(F)F | inactive | –
7 | O=C(O)C(F)(F)OC(F)(F)C(F)(F)OC(F)(F)C(F)(F)OC(F)(F)C(F)(F)C(F)(F)C(F)(F)F | – | 14.6 µM (active) and 7.97 µM (active)
8 | O=P(O)(O)CCC(F)(F)C(F)(F)C(F)(F)C(F)(F)C(F)(F)C(F)(F)C(F)(F)C(F)(F)F | inactive | –
9 | O=C(O)CCC(F)(F)C(F)(F)C(F)(F)C(F)(F)C(F)(F)F | inactive | –
10 | O=C(CC(=O)C(F)(F)C(F)(F)C(F)(F)F)c1cccs1 | – | 23.1 µM (active) and 28 µM (active)
11 | O=C(O)CCC(F)(F)C(F)(F)C(F)(F)C(F)(F)C(F)(F)C(F)(F)F | inactive | –

— PubChem BioAssay (EPA / NIEHS)
